Common to all, as to set-up: scale not given: direction of the effect not stated beside the values
Assay [1] deals with Protein translocase subunit SecA (Escherichia coli (strain K12)) (UniProt P10408). Nature of the assay: Assay to Identify E. coli SecA ATPase Inhibitors. The assay is classed as functional. The note with it: 30 µM.
Assay [2] deals with T1, Ubiquitin-activating enzyme e1, putative (Leishmania donovani (strain BPK282A1)) (UniProt E9BSI1).
T1 sequence (whole entry): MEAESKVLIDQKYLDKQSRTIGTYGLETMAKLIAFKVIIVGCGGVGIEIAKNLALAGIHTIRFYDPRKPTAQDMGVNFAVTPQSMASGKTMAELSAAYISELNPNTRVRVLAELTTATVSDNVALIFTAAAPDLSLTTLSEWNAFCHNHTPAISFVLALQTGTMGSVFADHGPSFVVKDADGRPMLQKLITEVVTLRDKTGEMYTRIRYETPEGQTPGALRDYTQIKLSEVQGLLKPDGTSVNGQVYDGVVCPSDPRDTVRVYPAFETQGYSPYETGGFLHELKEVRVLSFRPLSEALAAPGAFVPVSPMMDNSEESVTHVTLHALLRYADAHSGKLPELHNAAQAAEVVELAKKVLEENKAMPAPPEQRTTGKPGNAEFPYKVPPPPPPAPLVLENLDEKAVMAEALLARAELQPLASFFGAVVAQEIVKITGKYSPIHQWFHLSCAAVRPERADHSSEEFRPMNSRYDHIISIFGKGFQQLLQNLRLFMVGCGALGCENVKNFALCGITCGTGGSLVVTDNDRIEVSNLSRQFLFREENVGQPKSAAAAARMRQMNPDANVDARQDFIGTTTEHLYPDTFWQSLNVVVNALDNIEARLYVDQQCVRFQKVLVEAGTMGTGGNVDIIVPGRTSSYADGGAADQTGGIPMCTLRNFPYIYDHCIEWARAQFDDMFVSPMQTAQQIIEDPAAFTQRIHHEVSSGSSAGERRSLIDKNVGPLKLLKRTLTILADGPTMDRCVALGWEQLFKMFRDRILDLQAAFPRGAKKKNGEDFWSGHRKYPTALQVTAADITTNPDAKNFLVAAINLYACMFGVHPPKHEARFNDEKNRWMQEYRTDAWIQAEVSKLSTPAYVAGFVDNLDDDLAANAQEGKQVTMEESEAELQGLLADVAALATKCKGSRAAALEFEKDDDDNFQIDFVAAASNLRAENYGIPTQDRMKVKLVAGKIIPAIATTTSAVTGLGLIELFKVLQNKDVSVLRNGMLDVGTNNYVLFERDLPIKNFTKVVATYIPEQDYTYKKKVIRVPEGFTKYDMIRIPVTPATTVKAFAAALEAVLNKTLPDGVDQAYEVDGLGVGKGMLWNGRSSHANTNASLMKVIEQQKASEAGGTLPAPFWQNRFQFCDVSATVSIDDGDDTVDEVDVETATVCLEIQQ
In words: Leishmania donovani Ubiquitin Activating Enzyme (LdE1). The assay is classed as functional. As to conditions: 30 µM.

Assay [3] has as its target AMP-activated protein kinase, AMPK (Homo sapiens) (UniProt P54646+O43741+P54619+Q9UGJ0+Q9Y478+Q13131+Q9UGI9). Nature of the assay: AMP-dependent Kinase enzyme assay. An in vitro enzyme assay that detects ADP turnover that is directly proportional to AMPK activity. This uses naive AMPK that is activated during the assay with MK-8722. The note with it: 30 µM. It counts as functional.

Assay [4] addresses Sialic acid-binding Ig-like lectin 9 (Homo sapiens) (UniProt Q9Y336). In words: Hs-Siglec9 ALPHAscreen SOP 20170721. As to conditions: 10 µM. (In general: Bead proximity is the source of the signal in Alpha formats.)
A further assay concerns Trypanosoma cruzi. In words: Trypanosoma cruzi phosphomannomutase and mannose-1-phosphate guanylyltransferase assay. The assay is classed as functional. As to conditions: 10 µM.
In assay [5] the target is T2, Arginase-2, mitochondrial (Homo sapiens) (UniProt P78540).
T2 sequence (whole entry): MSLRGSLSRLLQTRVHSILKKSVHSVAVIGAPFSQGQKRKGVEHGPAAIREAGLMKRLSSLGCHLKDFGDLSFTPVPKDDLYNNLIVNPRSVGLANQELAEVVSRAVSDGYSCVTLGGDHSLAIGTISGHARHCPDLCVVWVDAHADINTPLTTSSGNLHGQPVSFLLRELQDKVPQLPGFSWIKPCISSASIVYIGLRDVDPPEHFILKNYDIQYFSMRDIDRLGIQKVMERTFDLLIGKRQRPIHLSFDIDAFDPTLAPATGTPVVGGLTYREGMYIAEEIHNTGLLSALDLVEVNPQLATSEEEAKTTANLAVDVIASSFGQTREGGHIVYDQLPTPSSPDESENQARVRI
In words: in vitro enzyme assay to detect the production of urea directly proportional to the activity of Arginase II. Also: in the data most compounds retested in dose-response had high values. The assay is classed as functional. The note with it: 33.3 µM.

Assay [6] has as its target T3, Proteasome subunit beta (Trypanosoma cruzi) (UniProt O96673).
T3 sequence (whole entry): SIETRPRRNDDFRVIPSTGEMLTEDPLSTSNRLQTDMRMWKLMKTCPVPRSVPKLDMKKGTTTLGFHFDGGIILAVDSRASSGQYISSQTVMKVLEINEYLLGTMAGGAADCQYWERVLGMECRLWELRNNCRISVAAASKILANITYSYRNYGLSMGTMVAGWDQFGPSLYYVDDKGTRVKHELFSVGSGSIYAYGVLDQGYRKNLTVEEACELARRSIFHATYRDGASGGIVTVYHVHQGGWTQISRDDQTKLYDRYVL
In words: Trypanosoma cruzi proteasome chymotrypsin-like activity (TcProtChymo) assay. Also: in the data most compounds retested in dose-response had high values. It counts as functional. As to conditions: 9.37 µM.

The next assay is filed under the species Homo sapiens. In words: To identify inhibition of the IFN signalling (Jak-Stat) pathway via expression of an eGFP reporter gene under the control of an IFN-stimulated response element (ISRE) containing MxA promoter. The note with it: 30 µM. The assay is classed as functional. In general terms: In a reporter assay the amount or activity of a reporter protein is the signal.

Assay [7] has as its target T4, Tyrosyl-tRNA synthetase, putative (Trypanosoma cruzi (strain CL Brener)) (UniProt Q4DSP6).
T4 sequence (whole entry): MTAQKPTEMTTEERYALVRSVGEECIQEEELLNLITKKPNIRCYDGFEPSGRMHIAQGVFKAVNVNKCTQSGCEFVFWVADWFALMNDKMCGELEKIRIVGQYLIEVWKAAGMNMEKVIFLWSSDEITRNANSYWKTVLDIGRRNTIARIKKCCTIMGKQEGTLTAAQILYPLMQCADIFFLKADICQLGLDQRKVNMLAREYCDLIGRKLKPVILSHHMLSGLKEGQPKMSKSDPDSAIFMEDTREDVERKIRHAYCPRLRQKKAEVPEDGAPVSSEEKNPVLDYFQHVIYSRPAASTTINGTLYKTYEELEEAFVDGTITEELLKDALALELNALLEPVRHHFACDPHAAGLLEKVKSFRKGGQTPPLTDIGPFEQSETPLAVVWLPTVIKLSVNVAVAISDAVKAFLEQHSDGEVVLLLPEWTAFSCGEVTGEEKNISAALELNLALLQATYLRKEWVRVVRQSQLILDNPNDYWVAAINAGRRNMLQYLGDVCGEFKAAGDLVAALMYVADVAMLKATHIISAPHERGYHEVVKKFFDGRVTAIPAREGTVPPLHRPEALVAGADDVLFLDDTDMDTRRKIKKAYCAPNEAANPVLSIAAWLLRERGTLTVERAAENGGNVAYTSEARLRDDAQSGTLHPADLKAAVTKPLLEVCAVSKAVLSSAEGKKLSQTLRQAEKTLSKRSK
In words: Trypanosoma cruzi tyrosyl tRNA synthetase (TcYRS) _High Tyrosine SOP. Also: in the data most compounds retested in dose-response had high values. The assay is classed as functional. The note with it: 30 µM.

Assay [8] concerns the target T4, Tyrosyl-tRNA synthetase, putative (Trypanosoma cruzi (strain CL Brener)). In words: Trypanosoma cruzi tyrosyl tRNA synthetase (TcYRS) SOP. The assay is classed as functional. As to conditions: 30 µM.
Assay [9] deals with Chromo domain-containing protein 1 (Saccharomyces cerevisiae (strain ATCC 204508 / S288c) (Baker's yeast)) (UniProt P32657). Nature of the assay: ScCHD-1 Enzyme Inhibition Assay. Also: in the data most compounds retested in dose-response had high values. The assay is classed as functional. As to conditions: 30 µM.

For some of these results: Measured potencies and affinities stand elsewhere.

Sequence of Chromo domain-containing protein 1 (Saccharomyces cerevisiae (strain ATCC 204508 / S288c) (Baker's yeast)) (P32657 whole entry, the tested form may be a part): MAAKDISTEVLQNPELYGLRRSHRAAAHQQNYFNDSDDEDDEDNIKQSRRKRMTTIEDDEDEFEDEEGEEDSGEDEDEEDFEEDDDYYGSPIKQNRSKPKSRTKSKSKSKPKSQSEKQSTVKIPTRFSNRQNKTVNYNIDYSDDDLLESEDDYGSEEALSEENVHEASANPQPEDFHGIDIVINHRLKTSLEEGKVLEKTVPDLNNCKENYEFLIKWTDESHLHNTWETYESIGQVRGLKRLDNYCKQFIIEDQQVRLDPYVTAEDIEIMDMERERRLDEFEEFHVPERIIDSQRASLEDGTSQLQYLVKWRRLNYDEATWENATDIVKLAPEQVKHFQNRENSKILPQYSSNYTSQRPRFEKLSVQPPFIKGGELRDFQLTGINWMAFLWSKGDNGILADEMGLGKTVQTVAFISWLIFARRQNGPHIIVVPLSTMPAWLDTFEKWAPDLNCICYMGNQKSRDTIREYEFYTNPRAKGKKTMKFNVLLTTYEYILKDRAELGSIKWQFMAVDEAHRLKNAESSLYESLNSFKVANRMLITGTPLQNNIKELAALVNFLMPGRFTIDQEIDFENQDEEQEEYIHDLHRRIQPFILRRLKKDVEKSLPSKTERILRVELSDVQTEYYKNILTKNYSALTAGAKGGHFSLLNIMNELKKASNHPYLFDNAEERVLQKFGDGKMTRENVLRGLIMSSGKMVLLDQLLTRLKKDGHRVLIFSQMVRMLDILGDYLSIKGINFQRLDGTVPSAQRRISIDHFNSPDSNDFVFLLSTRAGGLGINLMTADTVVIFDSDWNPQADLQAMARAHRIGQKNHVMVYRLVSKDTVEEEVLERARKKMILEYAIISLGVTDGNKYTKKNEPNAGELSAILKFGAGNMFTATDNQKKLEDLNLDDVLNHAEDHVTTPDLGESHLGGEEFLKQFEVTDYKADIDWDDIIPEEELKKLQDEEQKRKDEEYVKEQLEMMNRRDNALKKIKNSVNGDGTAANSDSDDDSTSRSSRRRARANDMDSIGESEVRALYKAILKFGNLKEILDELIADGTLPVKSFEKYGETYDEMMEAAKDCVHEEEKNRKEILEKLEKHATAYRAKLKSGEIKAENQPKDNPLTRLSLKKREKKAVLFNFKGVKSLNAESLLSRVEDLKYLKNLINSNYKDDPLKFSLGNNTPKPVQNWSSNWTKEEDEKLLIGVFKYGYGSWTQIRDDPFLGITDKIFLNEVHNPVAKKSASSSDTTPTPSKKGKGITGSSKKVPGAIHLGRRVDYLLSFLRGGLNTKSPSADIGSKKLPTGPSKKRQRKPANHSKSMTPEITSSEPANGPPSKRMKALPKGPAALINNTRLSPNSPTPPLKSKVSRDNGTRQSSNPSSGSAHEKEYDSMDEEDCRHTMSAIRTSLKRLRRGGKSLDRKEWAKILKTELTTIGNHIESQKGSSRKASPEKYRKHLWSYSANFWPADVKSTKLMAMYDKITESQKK
Sequence of Sialic acid-binding Ig-like lectin 9 (Homo sapiens) (Q9Y336 whole entry): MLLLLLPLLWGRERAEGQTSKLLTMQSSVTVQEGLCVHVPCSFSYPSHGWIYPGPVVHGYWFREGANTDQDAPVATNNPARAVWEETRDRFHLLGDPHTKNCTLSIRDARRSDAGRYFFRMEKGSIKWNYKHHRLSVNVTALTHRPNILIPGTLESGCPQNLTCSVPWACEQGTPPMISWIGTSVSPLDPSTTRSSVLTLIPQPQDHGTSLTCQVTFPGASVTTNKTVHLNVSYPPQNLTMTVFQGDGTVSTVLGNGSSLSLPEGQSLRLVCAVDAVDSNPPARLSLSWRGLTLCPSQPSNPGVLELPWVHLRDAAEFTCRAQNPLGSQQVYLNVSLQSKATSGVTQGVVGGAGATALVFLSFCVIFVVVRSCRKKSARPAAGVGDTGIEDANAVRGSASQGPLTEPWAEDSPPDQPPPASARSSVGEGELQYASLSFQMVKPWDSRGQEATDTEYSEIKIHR
Sequence of Protein translocase subunit SecA (Escherichia coli (strain K12)) (P10408 whole entry): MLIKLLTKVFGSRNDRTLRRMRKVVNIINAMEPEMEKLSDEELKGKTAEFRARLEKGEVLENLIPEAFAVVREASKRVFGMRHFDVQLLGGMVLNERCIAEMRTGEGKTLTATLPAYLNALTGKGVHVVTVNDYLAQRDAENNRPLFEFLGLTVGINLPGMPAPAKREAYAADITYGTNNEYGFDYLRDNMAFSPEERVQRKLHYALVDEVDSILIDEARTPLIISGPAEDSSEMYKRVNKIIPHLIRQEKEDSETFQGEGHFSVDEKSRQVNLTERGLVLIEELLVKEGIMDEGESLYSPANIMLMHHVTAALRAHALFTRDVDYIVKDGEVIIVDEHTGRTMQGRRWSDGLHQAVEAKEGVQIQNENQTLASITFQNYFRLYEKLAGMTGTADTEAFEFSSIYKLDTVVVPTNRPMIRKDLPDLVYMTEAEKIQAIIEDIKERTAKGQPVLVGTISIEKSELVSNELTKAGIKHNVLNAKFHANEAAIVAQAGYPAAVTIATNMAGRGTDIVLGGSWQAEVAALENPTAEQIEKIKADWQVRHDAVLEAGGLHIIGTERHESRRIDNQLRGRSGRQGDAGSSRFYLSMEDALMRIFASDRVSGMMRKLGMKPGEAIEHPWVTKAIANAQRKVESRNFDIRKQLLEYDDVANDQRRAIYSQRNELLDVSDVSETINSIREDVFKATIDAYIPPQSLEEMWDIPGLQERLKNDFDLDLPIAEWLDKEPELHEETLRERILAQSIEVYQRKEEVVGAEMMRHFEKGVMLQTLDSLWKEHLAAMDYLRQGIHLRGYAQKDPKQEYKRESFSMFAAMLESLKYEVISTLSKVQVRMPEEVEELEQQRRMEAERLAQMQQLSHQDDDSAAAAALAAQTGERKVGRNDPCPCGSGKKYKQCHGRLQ

As for `COCC1CN(Cc2ccncc2)Cc2nnn(CC3CC3)c21` (stereo not drawn), the Percent Effect was -1.08% in assay [1]; 0% in assay [2]; 2.57% in assay [3]; 2.54% in assay [4]; 0.688% with Trypanosoma cruzi; -1.38% in assay [5]. Besides, the Percent Effect in assay [6] is 1.33%; in the assay listed under Homo sapiens, -3.55%; in [7], 0%; in assay [8], -1.24%; in assay [9], 3.24%.
Consider `Cc1nccn1-c1cc(CNC(=O)CCNC(=O)C2CCCC2)ccn1`, for which the Percent Effect is -5.76% in [1]; 21.1% in assay [2]; -10% in [3]; 9.11% in [4]; 6.63% in the assay with Trypanosoma cruzi; -4.68% in assay [5]. Besides, the Percent Effect in assay [6] was 5.84%; in the assay filed under Homo sapiens it was 5.17%; in [7], 8.37%; in assay [8], 23.5%; in assay [9], -6.78%.
In the case of `O=C(C1COCCO1)N1CCN(Cc2ccc3c(c2)CCO3)CC1` (stereo not drawn), the Percent Effect in assay [1] was -1.12%; in assay [2], -5.26%; in assay [3], -0.262%; in [4] it was 5.55%; in the assay with Trypanosoma cruzi it was 1.21%; in [5] it was -2.52%. Moreover, the Percent Effect in assay [6] is -0.0846%; in the assay listed under Homo sapiens it was -4.94%; in assay [7], 3.45%; in assay [8], 3.7%; in [9] it was -2.12%.
For the compound `COc1ccc(CN(C)CC2CCCN2c2cccnn2)cc1F` (stereo not drawn), the Percent Effect in [1] is 1.17%; in assay [2], 15.6%; in assay [3] it was 13.3%; in assay [4], -7.91%; with Trypanosoma cruzi, -2.25%; in assay [5] it was -7.79%. The Percent Effect was 13.8% in [6]; 18.7% in the assay filed under Homo sapiens; 7.62% in [7]; 18.8% in assay [8]; -22.1% in [9].
For the compound `CCC1(CO)CCCN(c2ncccc2C#N)C1` (stereo not drawn), the Percent Effect in assay [1] was -4.07%; in [2] it was -5.41%; in assay [3] it was -0.35%; in assay [4], 5.12%; with Trypanosoma cruzi, -1.74%; in [5], -3.81%. Also, the Percent Effect in assay [6] is -0.69%; in the assay listed under Homo sapiens, 19.1%; in assay [7], -1.59%; in [8], 0%; in assay [9] it was -3.09%.
For the compound `Cc1nnc(C(C)NCC2(c3ccc(Cl)cc3)CCCC2)o1` (stereo not drawn), the Percent Effect in [1] was -2.66%; in [2], -8.11%; in assay [3], -5.55%; in assay [4], 5.04%; with Trypanosoma cruzi, -1.74%; in assay [5], -4.76%. For the same compound, the Percent Effect is 7.07% in assay [6]; 19.5% in the assay listed under Homo sapiens; 0.529% in assay [7]; -4.88% in assay [8]; 0.504% in [9].
Turning to `CCS(=O)(=O)N1CCc2ccc(NC(=O)Nc3ccc(F)cc3F)cc21`, the Percent Effect was -3.73% in assay [1]; 7.79% in assay [2]; 2.67% in assay [3]; -0.508% in assay [4]; 8.58% in the assay on Trypanosoma cruzi; -3.23% in [5]. Moreover, the Percent Effect was 23% in assay [6]; -1.71% in the assay filed under Homo sapiens; -2.12% in assay [7]; 6.41% in assay [8]; -9.26% in assay [9].
For the compound `NC(=O)C1CCCN(C(=O)c2cnc3c(cnn3C3CCCC3)c2)C1` (stereo not drawn), the Percent Effect in [1] is -8.82%; in [2], 15.2%; in [3], -8.15%; in [4] it was 18.9%; in the assay on Trypanosoma cruzi it was 12.8%; in assay [5], -3.04%. Further, the Percent Effect was 3.19% in [6]; 19.3% in the assay filed under Homo sapiens; 6.4% in [7]; 24.1% in assay [8]; -11.1% in assay [9].

Source of the values: ChEMBL document CHEMBL3988442, “University of Dundee, Small-Polar-MMV Screening Library” (2021).
